Screening data: PubChem BioAssay, National Center for Advancing Translational Sciences (NCATS)
Compounds with a hit are over-represented: about 19% of the library has one in this group of screens.
ELG1 DNA repair: inhibitors of ELG1-dependent DNA repair in HEK293T cells | HEK293T ELG1-luciferase reporter, luminescence, 16 h; DNA damage induced by 5-fluorouridine | Potency, µM (doses to about 46.1 µM), inactives show at the top dose activity change, negative = inhibition, actives largely listed as inhibitors | 330,000 compounds, 2.3% hits | AID 504467; note: potency is the fitted concentration of half-maximal effect; nearly all actives have a fitted effect of over 55% in size
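Quantitative HTS, concentration-response format. 2,000 cells/well co-treated with 5-fluorouridine and compound, 16 hr in 5% CO2 at 37 °C; ONE-Glo luminescence read after 30 min.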
TDP1 block: TDP1 (human) enzyme inhibition | Q9NUW8 | 350,000 compounds, 0.28% hits | recombinant TDP1, AlphaScreen DNA substrate cleavage | Potency, µM (series often up to 130 µM), for the others: top-dose activity change, negative = inhibition, hits mostly inhibitors; note: potency is the fitted concentration of half-maximal effect; nearly all actives have a fitted effect of over 40% in size
Target sequence (Q9NUW8 whole entry, looked up): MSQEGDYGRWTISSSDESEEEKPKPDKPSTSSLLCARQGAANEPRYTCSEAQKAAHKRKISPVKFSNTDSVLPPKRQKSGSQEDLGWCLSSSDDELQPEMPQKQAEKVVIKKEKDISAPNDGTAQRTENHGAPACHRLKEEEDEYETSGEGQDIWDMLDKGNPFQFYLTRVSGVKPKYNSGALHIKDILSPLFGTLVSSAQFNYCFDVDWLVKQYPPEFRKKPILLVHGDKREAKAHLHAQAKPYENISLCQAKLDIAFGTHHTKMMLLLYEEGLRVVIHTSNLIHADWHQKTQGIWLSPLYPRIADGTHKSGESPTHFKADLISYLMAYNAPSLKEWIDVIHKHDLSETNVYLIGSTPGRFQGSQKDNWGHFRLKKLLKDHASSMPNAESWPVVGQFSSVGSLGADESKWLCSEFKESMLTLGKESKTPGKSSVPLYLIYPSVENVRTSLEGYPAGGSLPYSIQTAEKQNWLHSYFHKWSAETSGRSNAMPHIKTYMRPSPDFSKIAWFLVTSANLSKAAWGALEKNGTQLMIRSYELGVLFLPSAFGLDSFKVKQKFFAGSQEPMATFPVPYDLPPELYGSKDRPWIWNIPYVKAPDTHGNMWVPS
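Recombinant E. coli-expressed Tdp1 (1 nM) preincubated with compound 15 min at RT, then 5'-biotin/3'-phosphotyrosine-FITC DNA substrate (15 nM) added for 5 min. AlphaScreen beads (10 ug/ml) added, 10 min RT; tyrosine-FITC cleavage read as signal loss.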
Giardia kill: Giardia lamblia killing | AID 540267 | Giardia lamblia trophozoite viability | 340,000 compounds, 0.15% hits | activity change, % at 7.66 µM, hits read low; in the data active = activity change below about -80%; inconclusive = between about -30% and that limit;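 note: parasites exposed to compound for two days anaerobically before the ATP read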
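Killing of trophozoites was scored by loss of ATP luminescence after a 48 hrs anaerobic exposure to compounds at 37 deg C, using 100 cells per well.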
TDP1 cell noCPT: qHTS for Inhibitors of human tyrosyl-DNA phosphodiesterase 1 (TDP1): qHTS in cells in absence of CPT; 420,000 compounds, 15% hits; DT40 Tdp1-/- hTDP1 cells, no CPT, ATP luminescence, 48 h; Potency, µM (doses to about 46.2 µM), for the others: at the top dose activity change, negative = growth inhibition, usual class: inhibitors; note: potency is the fitted concentration of half-maximal effect; nearly all actives have a fitted effect of over 55% in size
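Seeded 400 DT40-hTDP1 cells/well (vehicle DMSO, no 20 nM CPT); pinned compounds; ≥48 hr at 37 °C; CellTiter-Glo luminescence as viability measure.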
TDP1 cell CPT: growth inhibition of DT40 Tdp1-/-;hTDP1 cells with camptothecin (screen for TDP1 inhibitors); 420,000 compounds, 12% hits; Potency, µM (highest dose often 46.2 µM), without a hit: at the top dose activity change, negative = growth inhibition, actives largely listed as inhibitors; chicken DT40 Tdp1-/-;hTDP1 cells + 20 nM CPT, ATP luminescence, 48 h; note: potency is the fitted concentration of half-maximal effect; nearly all actives have a fitted effect of over 55% in size
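Cell growth measured by CellTiter-Glo luminescence after a minimum 48 h, 37 C compound exposure with 20 nM CPT in Tdp1-knockout DT40 cells stably expressing hTDP1, seeded 400/well; qHTS titration format.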
IL1B secr inh: inflammasome signaling inhibition, IL-1 beta readout; activity change, % at 57.5 µM; THP-1 LPS/ATP IL-1B secretion, AlphaLISA, 16 h; stronger effect = lower value; AID 743279; 360,000 compounds, 4.7% hits; in the data active = activity change below about -50%; inconclusive = mostly about -30% to -49%
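Secreted IL-1B measured by AlphaLISA bead assay after 16 h compound exposure of THP-1 cells; compounds (final up to 57.5 uM) added 1 h before LPS (250 ng/mL) and ATP (1.25 mM) stimulation; lower signal means less secretion.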
An asterisk follows results filed as active; ? = inconclusive; nt = no result given; ! = a repeat was not active; [ ] = dose if it differs, or a comment. Unless noted, calls come from the whole dose curve; as a rule, active = well fitted curve in the direction sought with a large enough effect; inconclusive = small, poorly fitted or top-dose-only effect, or another doubt; inactive = no such curve, though single readings can be large; an effect the other way counts as inactive or inconclusive. % is set by controls: 0 for no effect and ±100 for the full control effect.

SMILES | ELG1 DNA repair | TDP1 block | Giardia kill | TDP1 cell noCPT | TDP1 cell CPT | IL1B secr inh
CCCOc1ccc(F)cc1-c1cc(C(=O)Nc2cc(OC)c(OC)c(OC)c2)[nH]n1 | nt | nt | nt | 15µM* | 8.2µM* | -11
O=S(=O)(c1ccccc1)N1CCN(C(=S)NCCCN2CCOCC2)CC1 | -12% | 6% | -2 | -18% | 10% | 0
COc1ccc(-c2cn[nH]c2-c2ccc(OCc3ccccc3F)cc2O)cc1OC | ? | 11% | 28 | 12µM* | 29µM* | ?
COC(=O)Nc1ccc(S(=O)(=O)N2CCCC(C(=O)N3CC(C)OC(C)C3)C2)cc1 (stereo unspecified) | 10% | nt | 8 | -22% | ? | 25
Cc1cc(C)cc(NC(=O)CSc2ccc(-c3cccs3)nn2)c1 | ? | 5% | -4 | 21µM*! | ? | -72*
COc1cc(/C=C2/SC(=O)N(CC(=O)N3CCCC3)C2=O)ccc1Oc1ccc([N+](=O)[O-])cn1 | -11% | 8%[56.1 µM] | ? | 21µM* | ? | -63*
COc1ccc(-c2cc(=O)c3c(O)cc(O)cc3o2)cc1 | ? | 6% | -10 | 24µM* | ? | ?
Cc1ccccc1-c1cc(C(=O)NCc2ccc(OC(F)(F)F)cc2)nn1CC1CC(c2cccc([N+](=O)[O-])c2)=NO1 (stereo unspecified) | ? | 3% | -30 | 18µM* | 16µM* | ?
Cc1ccc(Cc2c(-c3ccc(Cl)cc3)nc3cc(C)ccn23)cc1 | nt | nt | nt | 18µM* | ? | -6
Cc1csc(CNc2ncnc3cc(-c4ccc5c(c4)OCO5)ccc23)n1 | nt | 0% | nt | nt | nt | nt
Cc1cc(C)nc(NC(=O)CSc2nccc(C)n2)n1 | -16% | -1% | -14 | -8% | -3% | 6
O=c1n(Cc2cc3c(cc2Cl)OCO3)c(=O)n2n1CC[C@H]1/C(=N\OCc3ccccc3)[C@H]3O[C@@H]3[C@@H](O)[C@@H]12 | nt | -1%[21 µM] | nt | nt | nt | nt
CCOC(=O)N1CCc2c(sc3c2C(=O)NC(c2cc(OC)c(OC)c(OC)c2)N3)C1 (stereo unspecified) | nt | 3% | nt | 5.2µM* | 3.7µM* | nt
C[C@@H]1CN([C@H](C)CO)C(=O)c2cccc(NC(=O)Nc3ccc(C(F)(F)F)cc3)c2O[C@H]1CN(C)S(=O)(=O)c1cccs1 | 0% | 2% | 13 | 16µM* | 8.2µM* | -55*
CC(CNC(=O)Cn1ccc2cc(S(=O)(=O)N3CCCCC3)ccc21)c1ccccc1 (stereo unspecified) | nt | 6% | nt | 21µM* | ? | nt
COc1cc(OC)cc(C(=O)NNC(=O)C(=O)Nc2cc(OC)c(Cl)cc2OC)c1 | -16% | -3% | -22 | -20% | ? | -15
COc1ccc(OC)c(S(=O)(=O)N2CC=C(c3c(C)n(CC(=O)N4CCCC4)c4ccccc34)CC2)c1 | nt | 6% | nt | 18µM* | 16µM* | nt
C=CCN(C(=O)CCC(=O)Nc1cc(C)on1)C(C(=O)NC(C)(C)CC)c1cccc(OC)c1OC (stereo unspecified) | -8% | nt | -14 | -18% | 2% | 7
CCN(C(=O)C1CCC(CNS(=O)(=O)c2cccc3nsnc23)CC1)c1cccc(C)c1 (stereo unspecified) | nt | 7% | nt | 21µM* | ? | nt
O=C(Cc1ccccc1)NCC(=O)N1CCN(c2ccc(F)cc2)CC1 | nt | nt | nt | ? | -22% | 47
CCN(C(=O)CSc1nnc(Nc2ccccc2)s1)C1CCS(=O)(=O)C1 (stereo unspecified) | 2% | 5% | 16 | 1% | -3% | 10
Cn1c(-n2cccc2)c(-c2c(-c3ccc(F)cc3)[nH]c3c2c(=O)n(C)c(=O)n3C)c(=O)n(C)c1=O | nt | 5% | nt | -14% | 2% | nt
CCSc1ccccc1C(=O)n1nnc2ccccc21 | nt | -5% | 12 | ? | 13µM* | 10
COc1ccc(OC)c(NC(=O)C(=O)NNC(=O)C23CC4CC(CC(C4)C2)C3)c1 | 29µM* | nt | 4 | ? | ? | nt
Cc1ccc(C)c(N(C)C(=O)Cc2c(C(=O)O)[nH]c3ccc(Cl)cc23)c1 | nt | 0% | nt | ? | ? | nt
SMILES | ELG1 DNA repair | TDP1 block | Giardia kill | TDP1 cell noCPT | TDP1 cell CPT | IL1B secr inh
COc1ccc(-c2nc(Cn3c(SCc4cccc(F)c4)nc4cccnc43)c(C)o2)cc1 | nt | 0% | nt | ? | ? | nt
O=C(O)CN1C(=O)C2C3CCC(C3)C2C1=O (stereo unspecified) | nt | nt | nt | -13% | ? | -9
COCCCNc1nc(SCc2ccccc2)nc2sc3c(c12)CCC3 | ? | 1% | 2 | 21µM* | ? | 7
COc1cccc(/C=N/n2c(-c3ccco3)nc3ccccc3c2=O)c1OC | 5.2µM* | 0% | 5 | ? | ? | -4
C[N+]1(C)CCC(=C2c3ccccc3CC(=O)c3sccc32)CC1 | ? | -4% | 1 | ? | 26µM* | -6
COc1ccccc1C(C)NCC(=O)c1c(C)[nH]c2ccccc12 (stereo unspecified) | nt | nt | nt | 18µM* | 11µM* | nt
CN(C(=O)CSc1nc2ccccc2c(=O)n1C)C1CCS(=O)(=O)C1 (stereo unspecified) | -9% | 1% | -5 | ? | 8% | 38
CC1(Cc2ccc3c(c2)OCO3)C(=O)Nc2c(Cl)ccc(Cl)c21 (stereo unspecified) | nt | nt | nt | 23µM* | ? | 38
Cc1ccc2nc(Nc3ccc(C)c(Cl)c3)c3nncn3c2c1 | -2% | nt | -4 | ? | ? | 28
Cc1nc(C)c(-c2ccc(SCC(=O)Nc3ccccc3F)nn2)s1 | nt | 4% | nt | 15µM* | ? | nt
COc1ccc(S(=O)(=O)N(C)C[C@H]2Oc3ccc(NC(=O)Nc4ccc5c(c4)OCO5)cc3CC(=O)N([C@@H](C)CO)C[C@@H]2C)cc1 | -18% | 4% | -6 | ? | ? | ?
C#CCN(C[C@H]1[C@H](OC(=O)NC2CC2)[C@H](OC(=O)NC2CC2)C[C@@H](C(=O)OC)[C@H]1C(=O)OC)S(=O)(=O)c1ccc(C)cc1 | nt | nt | nt | ? | -28% | -25
CC1(C)CCC(c2ccc(Cl)cc2)=C(CN2CCN(c3ccc(C(=O)NS(=O)(=O)c4ccc(N[C@H](CCN5CCOCC5)CSc5ccccc5)c(S(=O)(=O)C(F)(F)F)c4)cc3)CC2)C1 | nt | nt | nt | 0.32µM* | 0.45µM* | nt
O=C(/C=C/c1ccccc1)NC(=S)Nc1ccc2c3c(cccc13)CC2 | 15% | -5% | 8 | ? | ? | 25
COc1ccc2c(c1)[C@H]1[C@H](CO2)[C@H](c2ccccc2)[C@]2(C)C(=O)N[C@H](C)C(=O)N12 | -1% | 0% | 6 | -3% | -8% | 26
COc1ccc2oc(C(=O)OCC(=O)N3CC(C)CC(C)C3)c(C)c2c1 (stereo unspecified) | -2% | nt | -11 | ? | ? | -27
Cc1cccc(C)c1NC(=O)C(=O)NCC1CCCN1S(=O)(=O)c1cccs1 (stereo unspecified) | ? | nt | -19 | 12µM* | ? | 27
COc1cc(O)ccc1CN1CCc2nnc(C(C)NC(=O)c3cc(F)ccc3F)n2CC1 (stereo unspecified) | nt | nt | nt | 2% | 5% | nt
CN(Cc1ccccc1)C(=O)c1[nH]cnc1C(=O)N[C@@H](Cc1ccccc1)C(=O)OC(C)(C)C | -11% | nt | -22 | ? | ? | 7
